According to the supplement of paper PMC6089552:
In all, about 3,200 compounds went through this assay and about 300 (9.4%) showed activity. This is one part of a sample in which actives are shown more often than they occur.

Tested on: A673/TR/shEF
Assay: cell viability (LOESS-normalised, relative to median of negative controls) (log2 ratio); higher = more viable cells (less compound effect), active = hit call of the paper (over 3 MAD below the median)
Conditions: treatment time: 72 h
How it was run: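 Doxycycline, present or absent from 24 h before compounds, was used to induce EWS-FLI1 shRNA knockdown in A673/TR/shEF Ewing sarcoma cells at 1,500 per well in 384-well plates. Cells then received library compounds at two or more concentrations, or DMSO controls, for three days. Viability was measured by CellTiter-Glo luminescence on an Envision reader, and per-plate LOESS correction, division by the negative-control median and log2 transformation followed.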

[1] = 0.25 µM, library screen: screen1, EWS-FLI1 expression: high (no doxycycline)
[2] = 0.25 µM, library screen: screen1, EWS-FLI1 expression: low (doxycycline-induced shRNA knockdown)
[3] = 2.5 µM, library screen: screen1, EWS-FLI1 expression: high (no doxycycline)
[4] = 2.5 µM, library screen: screen1, EWS-FLI1 expression: low (doxycycline-induced shRNA knockdown)
[5] = 0.25 µM, library screen: screen2, EWS-FLI1 expression: high (no doxycycline)
[6] = 0.25 µM, library screen: screen2, EWS-FLI1 expression: low (doxycycline-induced shRNA knockdown)
[7] = 2.5 µM, library screen: screen2, EWS-FLI1 expression: high (no doxycycline)
[8] = 2.5 µM, library screen: screen2, EWS-FLI1 expression: low (doxycycline-induced shRNA knockdown)
[9] = 0.103 µM, library screen: screen3, EWS-FLI1 expression: high (no doxycycline)
[10] = 0.103 µM, library screen: screen3, EWS-FLI1 expression: low (doxycycline-induced shRNA knockdown)
[11] = 0.308 µM, library screen: screen3, EWS-FLI1 expression: high (no doxycycline)
[12] = 0.308 µM, library screen: screen3, EWS-FLI1 expression: low (doxycycline-induced shRNA knockdown)
[13] = 0.926 µM, library screen: screen3, EWS-FLI1 expression: high (no doxycycline)
[14] = 0.926 µM, library screen: screen3, EWS-FLI1 expression: low (doxycycline-induced shRNA knockdown)
[15] = 2.8 µM, library screen: screen3, EWS-FLI1 expression: high (no doxycycline)
[16] = 2.8 µM, library screen: screen3, EWS-FLI1 expression: low (doxycycline-induced shRNA knockdown)
[17] = 8.3 µM, library screen: screen3, EWS-FLI1 expression: high (no doxycycline)
[18] = 8.3 µM, library screen: screen3, EWS-FLI1 expression: low (doxycycline-induced shRNA knockdown)
[19] = 25 µM, library screen: screen3, EWS-FLI1 expression: high (no doxycycline)
[20] = 25 µM, library screen: screen3, EWS-FLI1 expression: low (doxycycline-induced shRNA knockdown)

Measured: cell viability (log2)

O=C1c2ccc(O)cc2OC(c2cc(O)c(O)c(O)c2)C1O (stereo not given)
inactive: [1] 0.0896 | [2] 0.0484 | [3] 0.165 | [4] 0.11

Nc1nc(Cl)nc2c1ncn2[C@@H]1O[C@H](COP(=O)(O)OP(=O)(O)OP(=O)(O)O)[C@H](O)C1O (stereo not given in full)
inactive: [5] 0.146 | [6] 0.0571 | [7] 0.0213 | [8] 0.0355

Nc1nc(Cl)nc2c1ncn2[C@@H]1O[C@H](CO)[C@@H](O)[C@@H]1F
inactive: [9] 0.0438 | [10] 0.0567 | [11] 0.104 | [12] 0.0694 | [13] -0.027 | [14] 0.0481 | [16] 0.0753 | [18] -0.0627
active: [15] -0.287 | [17] -1.27 | [19] -3.63 | [20] -0.69

Nc1nc(Cl)nc2c1ncn2[C@@H]1O[C@H](CO)[C@@H](O)[C@H]1O
inactive: [5] 0.323 | [6] 0.0766 | [7] 0.0971 | [8] -0.0176

Nc1nc(Cl)nc2c1ncn2[C@H]1C[C@H](O)[C@@H](CO)O1
inactive: [9] 0.0389 | [10] -0.0254 | [11] 0.0133 | [12] 0.0217 | [13] 0.0147 | [14] 0.0591 | [15] -0.0664 | [16] 0.0972 | [18] -0.0455
active: [17] -0.402 | [19] -1.32 | [20] -0.402

OC[C@H]1O[C@@H](n2cnc3c(NC4CCCC4)nc(Cl)nc32)[C@H](O)[C@@H]1O
inactive: [5] 0.143 | [6] 0.038 | [7] 0.169 | [8] 0.0636

Nc1ncnc2c1ncn2[C@H]1C[C@H](O)[C@@H](CO)O1
inactive: [1] 0.0888 | [2] 0.137 | [3] 0.0495 | [4] 0.162

CC1(NCC(O)COc2cccc3[nH]ccc23)CCC(C(C)(C)NC(=O)CBr)CC1 (stereo not given)
inactive: [5] 0.126 | [6] 0.0547 | [7] 0.106 | [8] 0.0182

CCOc1c(Br)cc(C=C(C#N)c2nn(-c3ccccc3)c(N)c2C#N)cc1OC
inactive: [1] 0.0856 | [2] 0.124 | [3] 0.0719 | [4] 0.193

CCOC(=O)c1c[nH]c2c(C)cccc2c1=O
inactive: [1] 0.111 | [2] 0.0771 | [3] 0.1 | [4] -0.0609

CC[C@H]1OC(=O)[C@H](C)[C@@H](O[C@H]2C[C@@](C)(OC)[C@@H](O)[C@H](C)O2)[C@H](C)[C@@H](O[C@@H]2O[C@H](C)C[C@H](N(C)C)[C@H]2O)[C@](C)(O)C[C@@H](C)[C@@H]2N[C@@H](COCCOC)OC([C@H]2C)[C@]1(C)O
inactive: [1] 0.163 | [2] 0.065 | [3] 0.143 | [4] 0.0253

COc1cc(O)c2c(=O)c(-c3ccc(O)cc3)coc2c1
inactive: [1] -0.0342 | [2] 0.0164 | [3] 0.131 | [4] 0.0327

O=C1CCCCC/C=C\CCCCCCCCO1
inactive: [1] -0.00728 | [2] 0.0186 | [3] 0.143 | [4] 0.0924

CCCCCCCCCCCCCCCCCC(=O)NCC(COP(=O)([O-])OCC[N+](C)(C)C)OC (stereo not given)
inactive: [5] 0.255 | [6] 0.0758 | [7] 0.173 | [8] 0.0504

Cc1cc(Nc2cc(CN3CCOCC3)c3nc(C)c(Cc4ccc(Cl)cc4F)n3n2)n[nH]1
active: [15] -0.183 | [17] -0.442 | [18] -0.142 | [19] -1.04 | [20] -0.863
inactive: [9] 0.0112 | [10] 0.0393 | [11] -0.00623 | [12] -0.00356 | [13] -0.0578 | [14] 0.0432 | [16] -0.0123

COc1c2ccoc2c(OC)c2oc(=O)ccc12
inactive: [1] 0.157 | [2] -0.0309 | [3] 0.197 | [4] 0.0899

CC1Cc2ccccc2N1C(=S)Nc1ccc2nccnc2c1 (stereo not given)
inactive: [1] 0.139 | [2] 0.113 | [3] 0.133 | [4] 0.0139

CCC(C)(C)C(=O)O[C@H]1C[C@@H](C)C=C2C=C[C@H](C)[C@H](CC[C@@H]3C[C@@H](O)CC(=O)O3)[C@H]21
inactive: [9] 0.14 | [10] 0.05 | [1] 0.0551 | [2] -0.0746 | [11] 0.153 | [12] 0.105 | [13] 0.0408 | [14] 0.0447 | [3] 0.0209 | [4] -0.321 | [15] 0.107 | [16] -0.0366 | [17] -0.0829 | [18] -0.13
active: [19] -1.27 | [20] -1.32

CC[C@H](C)C(=O)O[C@H]1C[C@@H](C)C=C2C=C[C@H](C)[C@H](CC[C@@H]3C[C@@H](O)CC(=O)O3)[C@H]21
inactive: [1] 0.0174 | [2] -0.0358 | [3] 0.109 | [4] 0.0431

CC[C@H](C)C(=O)O[C@H]1CCC=C2C=C[C@H](C)[C@H](CC[C@@H]3C[C@@H](O)CC(=O)O3)[C@H]21
inactive: [1] 0.147 | [2] 0.00215 | [5] 0.167 | [6] 0.108 | [3] 0.0603 | [4] -0.0998 | [7] 0.145 | [8] 0.0674
